Assay results: the supplement of paper PMC4166925
± gives the standard deviation of the averaged measurements. The full ranking holds about 33,000 sequences; the median of “E-score (dimensionless, -0.5 to 0.5)” is about -0.046, and the highest 2% start at about 0.36. The sample holds the highest values, similar sequences and a random draw of the others, so the mix is not that of the screen.

System: T1, SpTbr T-box DNA-binding domain (GST fusion)
T1 sequence: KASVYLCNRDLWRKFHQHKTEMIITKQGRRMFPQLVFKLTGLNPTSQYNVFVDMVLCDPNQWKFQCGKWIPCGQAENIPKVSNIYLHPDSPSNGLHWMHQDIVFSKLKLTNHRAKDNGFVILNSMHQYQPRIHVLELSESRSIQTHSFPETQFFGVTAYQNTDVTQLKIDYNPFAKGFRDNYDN
Assay: PBM E-score of 8-mer (E-score (dimensionless, -0.5 to 0.5)); Tbr is Tbrain of the sea star Patiria miniata (Pm) or the sea urchin Strongylocentrotus purpuratus (Sp); higher = stronger binding preference
Details: the construct has about 5 more residues each side
Description: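 Universal protein-binding microarray (Agilent AMADID 016060, 60-bp probes with a 35-bp variable region) incubated with 200 nM GST-fused Strongylocentrotus purpuratus Tbr T-box DNA-binding domain (residues 362-554) in PBS pH 7.5. Scored for every ungapped 8-mer (given with its reverse complement) as E-score (range -0.5 to 0.5; >0.45 counts as bound) and Z-score of median probe intensity. Two replicate arrays (datasets 1 and 2).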
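Also: protein at 200 nM in PBS on universal double-stranded arrays.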

Sequence	PBM E-score of 8-mer
AACTATAT	-0.0107 ± 0.13
CATTCACA	0.427 ± 0.014
CGCTCACA	0.263 ± 0.015
CCAATTTC	0.0768 ± 0.033
AATCTCTC	-0.1 ± 0.11
ACAATGCG	0.222 ± 0.025
AGTGCTGA	0.0461 ± 0.029
CCACCTGA	0.148 ± 0.02
CGAGTATC	-0.139 ± 0.032
AACTGTTA	0.284 ± 0.03
CATTAACA	0.329 ± 0.029
AACACGCT	0.185 ± 0.073
ATCAGTGG	-0.149 ± 0.015
ACTGACTC	0.0022 ± 0.0015
CCTCACAA	0.233 ± 0.0063
GCAACAAC	0.0625 ± 0.016
AAACATTG	0.0255 ± 0.053
CCACCTGC	0.269 ± 0.0095
AAACCGCG	0.0876 ± 0.057
ATCGCTCG	-0.0361 ± 0.046
AAGCCCGG	-0.24 ± 0.028
AGCCTCAC	0.178 ± 0.015
AGACTCTC	-0.0738 ± 0.045
AGTGTGAG	0.4646 ± 0.0021
ATTGACAG	0.102 ± 0.07

Sequence	PBM E-score of 8-mer
ACGCAGGC	-0.149 ± 0.011
GTCGAGCA	0.0707 ± 0.028
ACCTCACA	0.41113 ± 4.2e-05
ATGCTAAC	0.0372 ± 0.018
ATCAATCC	-0.172 ± 0.082
AGACCTAT	-0.142 ± 0.047
CCCCAAAA	-0.112 ± 0.042
CCTCAAGA	-0.0881 ± 0.046
TAAGAGCA	-0.252 ± 0.049
ATCACCTA	0.321 ± 0.065
ACGCGTGA	0.407 ± 0.0058
CAAGTAGA	-0.0961 ± 0.025
ATAACACA	0.35 ± 0.028
GAATCAGA	-0.0679 ± 0.055
GCTTAGGA	-0.107 ± 0.059
AATGCGAA	0.0358 ± 0.024
ATCACGCA	0.19 ± 0.026
ATCTCGGA	-0.276 ± 0.03
GATGTCCA	-0.22 ± 0.056
CTTACGCC	0.177 ± 0.0022
CACCTTAC	0.413 ± 0.017
CGTGTCGA	0.264 ± 0.013
CTCGCACC	0.451 ± 0.016
AACCTTAA	-0.218 ± 0.046
TTCGCCAA	0.124 ± 0.054

Sequence	PBM E-score of 8-mer
AAATGTGG	0.114 ± 0.01
CGTGCGAC	0.238 ± 0.029
ATCTGTAG	-0.206 ± 0.018
GTCACAAC	0.293 ± 0.0073
ACCGTTCC	-0.000825 ± 0.11
GGTCACAC	0.46 ± 0.013
ACCATAGC	0.0118 ± 0.017
CGCGAGCA	0.275 ± 0.036
GGGACACC	0.226 ± 0.042
TACGTTCA	-0.0963 ± 0.066
GTGCGACA	0.398 ± 0.012
GCTCGCAC	0.4252 ± 0.0014
CCGCTAAC	0.16 ± 0.031
AGTGCGGA	0.257 ± 0.023
CGTGCTAA	0.349 ± 0.0041
GGGGTGAC	0.293 ± 0.043
CCTCCATC	-0.0262 ± 0.042
GCGAACGC	0.3749 ± 0.0018
TACACTCA	0.137 ± 0.013
TAGTGCGA	0.4025 ± 0.0017
AAGGGTGA	0.136 ± 0.04
GTGACAAA	0.38303 ± 5.7e-05
ACACTCAC	0.366 ± 0.004
GCCACAGC	0.00288 ± 0.017
GAAGGTGC	0.41 ± 0.019

Sequence	PBM E-score of 8-mer
AGTGTCAA	0.453 ± 0.0054
ACCCCCCT	-0.162 ± 0.03
AAACCTGT	0.0331 ± 0.12
GGCGCGAC	0.369 ± 0.017
GGTGATAA	0.37553 ± 0.00031
AACCTTAG	-0.144 ± 0.086
ACAGTGTA	0.0565 ± 0.017
CGGCGATA	0.094 ± 0.028
TGTGAACA	0.445 ± 0.0018
ATAACCGA	-0.206 ± 0.066
ACGCTCAG	0.0449 ± 0.0089
CACACCGA	0.291 ± 0.036
GGTACCAA	-0.0861 ± 0.086
CGAGATAC	-0.0218 ± 0.054
CAGTGTGG	0.243 ± 0.043
GTGCGTCA	0.187 ± 0.009
ACACCCGG	0.317 ± 0.042
CTCGTATA	-0.142 ± 0.0069
CCCGATAA	0.0927 ± 0.11
AGGTGGGA	0.433 ± 0.0055
AGGGGTGG	0.147 ± 0.069
CACACGTA	0.356 ± 0.0042
ACGAAAGT	0.00641 ± 0.0039
GTGTCAAA	0.444 ± 0.0081
TACCGGAA	-0.116 ± 0.02

Sequence	PBM E-score of 8-mer
ATTCTGTG	-0.0566 ± 0.036
GCGAATAC	0.228 ± 0.018
ACCACCCT	0.0155 ± 0.074
AAAGAGAG	-0.0256 ± 0.025
ATTAACAC	0.45 ± 0.015
ATGGTGTG	0.39 ± 0.023
AAGTGGTG	0.205 ± 0.007
AGCTATTG	-0.0351 ± 0.028
ATGTGTCC	0.144 ± 0.014
CGGTGATA	0.111 ± 0.0075
AAGGGTGG	0.146 ± 0.028
CCTCACAC	0.4723 ± 0.0005
CGCGAAGC	0.324 ± 0.033
ATGTTTTG	0.00867 ± 0.052
ACACGCCA	0.205 ± 0.0044
CACGTGTA	0.272 ± 0.0034
TCACGCGA	0.3949 ± 0.0026
ACAGGTGC	0.436 ± 0.013
ACTTGATA	0.108 ± 0.039
ACCCCCTC	-0.0672 ± 0.037
CCCCTAGG	-0.0502 ± 0.012
ACAACCCT	0.0805 ± 0.0049
AACACCAG	0.317 ± 0.028
GGACACAC	0.0866 ± 0.0081
ATTAAGAC	-0.0771 ± 0.015

Sequence	PBM E-score of 8-mer
AGACCTTG	-0.19 ± 0.022
AAAGTGGC	0.205 ± 0.025
CTCCGGCA	0.0686 ± 0.041
CCACACCC	0.414 ± 0.024
CATCGATA	-0.00022 ± 0.06
ACAAAGGT	0.119 ± 0.0064
CAGTGCTC	0.0319 ± 0.0026
GAGAATAC	-0.0812 ± 0.016
CATGCGCC	-0.226 ± 0.0069
ACGGTGTG	0.3578 ± 0.0014
GAACCTGC	-0.126 ± 0.13
AGTACTGA	-0.0534 ± 0.012
AAAGGTGA	0.316 ± 0.0022
CACCTTGC	0.389 ± 0.013
CCAGTTGA	0.0132 ± 0.086
CCACCACA	0.131 ± 0.073
AAACTTCT	-0.146 ± 0.1
ACAGAGAC	-0.0676 ± 0.02
GAGGTGTA	0.418 ± 0.014
AGGTGCTC	0.012 ± 0.081
TCTCACCA	0.372 ± 0.011
TATGACAA	0.0285 ± 0.073
CACAGTTA	0.147 ± 0.022
ATGTGCTG	0.161 ± 0.0054
AAGTTTGA	-0.0385 ± 0.021

Sequence	PBM E-score of 8-mer
GGTGTTAC	0.4612 ± 0.0021
TAGTGGGA	-0.0317 ± 0.03
GCCTTCGC	0.296 ± 0.0037
AGAGCAAT	-0.132 ± 0.0051
AAACCTTG	-0.17 ± 0.045
AGTGTCGC	0.412 ± 0.016
CTCGCAGA	0.0495 ± 0.024
CACAAGGC	-0.114 ± 0.035
CAGGTGCC	0.388 ± 0.034
TGTCGACA	0.384 ± 0.01
ACACCCTG	0.415 ± 0.024
CGTCGACA	0.251 ± 0.031
GCCACCCC	0.181 ± 0.081
CATGCGAG	0.106 ± 0.012
GGTGAGAA	0.4745 ± 0.0016
GCATGCTA	0.00793 ± 0.094
CGTTGAAG	0.0941 ± 0.031
CGGGGTGC	0.233 ± 0.02
CGCACTGC	0.104 ± 0.0094
CGCGAAAA	0.347 ± 0.04
CCACCTCA	0.172 ± 0.067
GGGTGCGA	0.4746 ± 0.00052
